# Laboratory results as given in PubChem BioAssay (NCI).
# This is part of a sample that, as a whole, favours compounds with a hit. Of some 83,000 tested, about 20% had one in any assay.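 Percent growth is the endpoint: 0 to 100 indicates growth inhibition (40 means 60% inhibition), 0 means no net growth, and negative values indicate cell death.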 Unmarked numbers belong to inactive results. Active and inactive are the calls of the source. Rule for the calls: active = growth percent below 10; inactive = the rest.
# What was measured:
# Experiment in all cases: NCI-60 one-dose screen, 48 h (100 = growth as untreated, 0 = no growth, -100 = all killed)
# Conditions in all cases: 10 µM unless noted
# NCI-H23 lung = test system: NCI-H23 lung
# NCI-H226 lung = test system: NCI-H226 lung
# NCI-H322M lung = test system: NCI-H322M lung
# HOP-62 NSCLC = test system: HOP-62 NSCLC
# NCI-H460 lung = test system: NCI-H460 lung
# HOP-92 NSCLC = test system: HOP-92 NSCLC
# NCI-H522 lung = test system: NCI-H522 lung
# A549/ATCC NSCLC = test system: A549/ATCC NSCLC
# 786-0 renal = test system: 786-0 renal
# COLO 205 colon = test system: COLO 205 colon
# DU-145 prostate = test system: DU-145 prostate
# K-562 leukemia = test system: K-562 leukemia
# MALME-3M melanoma = test system: MALME-3M melanoma
# MDA-MB-231 breast = test system: MDA-MB-231 breast
# RXF 393 renal = test system: RXF 393 renal
# SF-268 CNS = test system: SF-268 CNS
# SF-295 CNS = test system: SF-295 CNS
# SF-539 CNS = test system: SF-539 CNS
# UACC-257 melanoma = test system: UACC-257 melanoma
# M14 melanoma = test system: M14 melanoma
Structure (SMILES),growth (NCI-H23 lung) [%],growth (NCI-H226 lung),growth (NCI-H322M lung) [%],growth (HOP-62 NSCLC) [%],growth (NCI-H460 lung),growth (HOP-92 NSCLC),growth (NCI-H522 lung) [%],growth (A549/ATCC NSCLC),growth (786-0 renal),growth (COLO 205 colon),growth (DU-145 prostate),growth (K-562 leukemia),growth (MALME-3M melanoma),growth (MDA-MB-231 breast),growth (RXF 393 renal),growth (SF-268 CNS) [%],growth (SF-295 CNS),growth (SF-539 CNS),growth (UACC-257 melanoma),growth (M14 melanoma)
CC1(C)CC[C@]2(C(=O)O)CC[C@]3(C)C(=CC[C@@H]4[C@@]5(C)Cc6c([nH]c7ccccc67)C(C)(C)[C@@H]5CC[C@]43C)[C@@H]2C1,32.8,48.9%,27.3,28.2,16.7%,60.3%,31.5,17.8%,37.7%,-15.5% (active),49.5%,28.8%,115%,65.5%,67.2%,54,36.7%,36.2%,88.5%,76.4%
O=S(=O)(NCCNc1nccc(-c2c(-c3cccc(O)c3)nc3occn23)n1)c1ccc(C(F)(F)F)cc1,102,106%,108,107,94.9%,92.6%,94.6,94.8%,101%,44.1%,108%,97.2%,7.76% (active),90.7%,101%,97.3,107%,114%,61.1%,38.9%
O=S(=O)(NCCCNc1nccc(-c2c(-c3cccc(F)c3)nc3sccn23)n1)c1cccc2ccccc12,66.2,36.8%,81.6,80.7,19.8%,94.6%,56.3,45.6%,52.9%,21.5%,49.9%,15.2%,78.7%,4.05% (active),62.9%,44.5,34.6%,72.8%,72.9%,42.7%
COc1cc2nc(-c3ccc(Cl)cc3)cc(OCCCN3CCOCC3)c2cc1OC,73.3,-7.3% (active),57.4,60.1,21.6%,19.3%,21.6,29.9%,67.5%,25.7%,43.8%,10.3%,64.9%,27.2%,28.7%,63.2,-39% (active),64.1%,1.42% (active),-37.9% (active)
CCCCCCNC(=O)Oc1ccc(/C(=C(\C)c2ccccc2)c2ccc(OCCN3CCCCC3)cc2)cc1,68.7,93.8%,80.5,75.4,41%,64.1%,71.8,64.4%,16.3%,5.73% (active),82.8%,4.69% (active),34.2%,78.1%,47.6%,68.3,35.4%,23.3%,-0.337% (active),-22.9% (active)
O=C(CSc1nc2sc3c(c2c(=O)n1-c1ccc(Cl)cc1)CCCC3)Nc1nc(-c2cccc(Br)c2)cs1,56.9,64%,87.8,90.7,94.7%,107%,69.8,70.4%,91.5%,85.1%,68.5%,95.8%,95.3%,80.7%,99.5%,69.6,42.4%,97.3%,99.3%,76.6%
CCN(CC)CCn1c(=O)c2cc(OC)c(OC)cc2c2ccc3cc4c(cc3c21)OCO4,19.5,1.83% (active),41,21.9,6.21% (active),52.6%,34.9,39.4%,11.4%,30.2%,24.1%,33.4%,17.2%,54.8%,8.86% (active),35.6,24.5%,-7.07% (active),41.3%,10.6%
CCCC/C=N/NC(=S)NCc1ccccc1,103,98.6%,105,82.1,101%,93.6%,94.6,97.9%,102%,100%,106%,91.7%,97%,98.8%,106%,102,102%,94%,91.2%,87.4%
CC1=C(C(=O)/C=C/c2ccc(N(C)C)cc2)C(c2ccccc2)NC(=S)N1 (stereo not given),93.3,93.8%,103,106,108%,96.6%,91,106%,101%,119%,107%,92.1%,108%,100%,107%,97.8,110%,97.1%,99.7%,101%
COc1ccc(C(=O)c2cc(C)c(OC)c(C)c2)c(OC)c1NC(C)=O,29.5,17.4%,42.7,20.3,3.32% (active),6.76% (active),13.4,18.1%,13.7%,-5.99% (active),4.21% (active),15.5%,58.5%,20.9%,10.8%,37.9,13%,-13.7% (active),66.1%,-8.33% (active)
N#Cc1c(NC(=O)NCc2ccccc2)sc2c1CCCCC2,37.5,22.5%,44.9,34.2,0.445% (active),44.8%,12.1,25.5%,26.3%,2.15% (active),3.54% (active),12.7%,44.7%,10.7%,-3.29% (active),41,19.9%,-5.27% (active),61.6%,10.9%
N#Cc1cc(-c2nc3ccccc3s2)c(=O)n(NS(=O)(=O)c2ccccc2)c1N,102,85.7%,108,90.1,106%,104%,94.2,117%,106%,122%,116%,104%,112%,91%,113%,97.4,111%,100%,111%,107%
CC(=O)Nc1ccc(-n2cnc3cc(-c4ccc(OCCN5CCCCC5)cc4)ccc32)cc1,73.2,74.1%,104,82.5,4.54% (active),105%,91.9,-3.26% (active),-40.9% (active),107%,89.3%,1.57% (active),77.5%,76.1%,80.4%,84.1,96.7%,14.4%,108%,47.1%
CCN(Cc1ccccc1)c1ccc(C=O)cc1,96.3,2.99% (active),93.9,108,100%,81.9%,100,98.1%,102%,113%,110%,93.3%,117%,96.5%,88.6%,106,114%,87.7%,106%,102%
COc1cccc(-c2nc3occn3c2-c2ccnc(NCCCNS(=O)(=O)c3ccc(C(F)(F)F)cc3)n2)c1,99.3,80.5%,99.4,103,89.8%,104%,86.9,89.7%,86.8%,70%,89.2%,69.8%,95.8%,90.1%,79.6%,75,95.2%,89.5%,84.5%,85.6%
NC(=NCc1ccccc1)C(N=Nc1ccccc1)C(=O)NCc1ccccc1 (stereo not given),65.3,109%,101,92.2,50.1%,99%,63.4,1.29% (active),92.4%,79.5%,94.4%,25.2%,133%,68.3%,72.6%,53.5,53.9%,50.3%,95.4%,82.9%
CCC(CC)NCC(C)(C)O,97.7,109%,94,119,103%,105%,105,102%,107%,120%,106%,102%,113%,102%,117%,109,103%,111%,106%,97%
CCOc1ccc(/C=N/Nc2cc(C)nc3ccc(Br)cc23)cc1,82.2,92.7%,93.5,96.5,87.2%,57.5%,97.7,82%,96.1%,96.2%,94.2%,20.2%,102%,68.5%,85.8%,99.7,82.7%,102%,96%,94%
NC(=O)Nc1ccc(-n2cnc3cc(-c4ccc(O)cc4)ccc32)cc1,103,110%,101,104,102%,149%,73.3,96.8%,109%,-20.8% (active),107%,89.3%,98.4%,107%,123%,96.3,97.4%,67.2%,112%,91.6%
O=C(Nc1cccc(C2=NCCN2)c1)c1ccc(-c2ccc(C(=O)Nc3cccc(C4=NCCN4)c3)cc2)cc1,73,84%,93.8,113,37.8%,90.9%,60.5,74.9%,86.2%,43.9%,39.1%,35.5%,9.06% (active),79.6%,122%,90.2,71.1%,97.5%,36.7%,77.7%
COc1ccc(C/C(C)=C(/c2ccc(OCCCN(C)C)cc2)c2ccc(OC(C)=O)cc2)cc1,80.7,98%,94.5,83.2,73.1%,64.5%,95.5,74.3%,63.2%,50.1%,89.2%,3.38% (active),79%,66.8%,65.6%,71,27.1%,72.6%,73.6%,50.6%
C=C1C(=O)O[C@H]2[C@H]1CC/C(C(=O)NCCCCCNC(=O)/C1=C/CC[C@@]3(C)O[C@H]3[C@H]3OC(=O)C(=C)[C@@H]3CC1)=C\CC[C@@]1(C)O[C@@H]21,97.6,103%,93.9,98.8,109%,105%,89.3,95.3%,101%,102%,104%,114%,96.2%,106%,110%,96.1,105%,105%,97.7%,92.3%
Cn1ccnc1C(=O)/C=C/c1ccc(CC(=O)Nc2ccc(F)cc2)cc1,27.8,82.5%,42.8,18.4,3.59% (active),71%,16.9,38.2%,30.4%,41.6%,-15.6% (active),5.72% (active),90.4%,30.1%,35.6%,10,37.1%,2.33% (active),85.3%,81.1%
COc1ccc(/C=N/NC(=O)c2cnn3c2NC(c2ccccc2)C3)cc1OC (stereo not given),73.9,94.1%,75.4,60,28.3%,73.2%,42.8,54.2%,76.2%,45.7%,81.1%,24.1%,76.4%,66%,78.2%,73.7,36.3%,63.4%,77.9%,45.5%
CC1(C)c2[nH]c3ccccc3c2C[C@]2(C)[C@H]3C(=O)C=C4[C@@H]5C[C@@](C)(C(N)=O)CC[C@]5(C)CC[C@@]4(C)[C@]3(C)CC[C@@H]12,72.5,73.2%,66.4,85.3,69.4%,55.4%,68.7,65.8%,75%,46.7%,92.2%,31.3%,79.3%,74.1%,70.5%,69.1,82.9%,92.8%,83.2%,80.2%
N#CC(C#N)=Cc1cc2ccccc2nc1Oc1ccc(C(F)(F)F)cc1,81.8,77.1%,99.2,93.7,97.4%,48.7%,91.8,99.5%,98.8%,101%,99.1%,64.5%,98.8%,84.5%,92.3%,84.4,92.2%,96.9%,106%,92.8%
COc1cccc(-c2nc3occn3c2-c2ccnc(NCCNS(=O)(=O)c3ccc(C(F)(F)F)cc3)n2)c1,98.2,75.8%,98.9,119,88%,95.9%,86.6,87.9%,79.5%,77.7%,96.4%,71.6%,107%,87.2%,90.8%,88.2,99.1%,104%,121%,102%
C/C(=N\Nc1cc(C)nc2ccc(Br)cc12)c1ccc([N+](=O)[O-])cc1,88.4,90%,82.7,76.9,69.8%,77%,76.6,78.6%,10%,31.8%,64.8%,11.3%,123%,59.4%,68.6%,97.8,49.4%,-43.6% (active),107%,84.6%
CC(=O)c1cc2c(N)c(C(=O)Nc3cccc4ccncc34)sc2nc1C,102,104%,105,91.8,104%,75.2%,96,97.9%,98.5%,102%,109%,82.2%,101%,93%,104%,98.5,85%,94.1%,96.2%,75.8%
Cc1c(C(=O)NCCC(=O)NO)sc2ncnc(Nc3ccc(NC(=O)Nc4cccc(C(F)(F)F)c4)cc3)c12,100,97.9%,104,102,99.4%,115%,94.4,104%,116%,113%,105%,104%,112%,105%,104%,93.4,91.8%,79%,108%,107%
